# Active and inactive are the calls of the source. How the source made its calls: active means hit-call score of the fitted dose curve at least 0.9, where 1 is the maximum; inactive means score below 0.9.
# Tests used:
# [1] = ATG_M_32_CIS: Attagene CIS-FACTORIAL HepG2 Assay for M32 Transcription Factor (Internal Marker) (AID 2282949); details: HepG2 Attagene cis-factorial M32 reporter, mRNA; actives raise or lower the signal;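 further: background control marker of the multiplexed CIS panel rather than a real target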
# Procedure, shortened: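 HepG2 human liver cells transiently transfected with cis-promoter-driven multiple reporter transcription units, dosed 24 h. Reporter mRNA quantified by RT-PCR, FAM-labelled primer extension, HpaI digest and capillary electrophoresis; bidirectional fit versus DMSO baseline.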
# [2] = ATG_M_06_CIS: Attagene CIS-FACTORIAL HepG2 Assay for M06 Transcription Factor (Internal Marker) (AID 2282950); details: HepG2 Attagene CIS-FACTORIAL M06 internal marker reporter; actives raise or lower the signal
# Procedure, shortened: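 Serves as a background control readout. Transfected HepG2 exposed to compounds for 24 h, then reporter transcripts quantified by fluorescent RT-PCR and capillary electrophoresis. Both directions fitted against DMSO baseline.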
# [3] = target: Hypoxia-inducible factor 1-alpha (Homo sapiens) (UniProt Q16665); test: ATG_HIF1a_CIS: Attagene CIS-FACTORIAL HepG2 Assay for human Hypoxia Inducible Factor 1 (HIF1A) (AID 2282951); details: HepG2 Attagene cis-factorial HIF1a reporter transcription; actives raise or lower the signal
# Procedure, shortened: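 Transient MRTU transfection of human HepG2 liver cells, 24 h compound treatment, then total RNA isolation, oligo(dT) reverse transcription, PCR amplification, fluorescent labelling and capillary electrophoresis of reporter fragments. Gain or loss relative to DMSO.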
# [4] = target: Hepatocyte nuclear factor 6 (Homo sapiens) (UniProt Q9UBC0); test: ATG_HNF6_CIS: Attagene CIS-FACTORIAL HepG2 Assay for human Hepatocyte Nuclear Factor 6 (HNF6) (AID 2282952); details: HepG2 Attagene cis-factorial HNF6 reporter transcription; actives raise or lower the signal
# Procedure, shortened: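 Twenty-four-hour chemical treatment of reporter-transfected HepG2 cells precedes RNA isolation, DNase-treated reverse transcription and PCR of reporter sequences. Labelled fragments are sized by capillary electrophoresis and fitted bidirectionally versus DMSO.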
# [5] = ATG_MRE_CIS: Attagene CIS-FACTORIAL HepG2 Assay for human Metal Responsive Element (MRE) (AID 2282954); details: HepG2 MRE cis-reporter transcription, Attagene multiplex; actives raise or lower the signal
# Procedure, shortened: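 Cells were transfected with cis-promoter reporter transcription units, then dosed for 24 h. RNA was reverse-transcribed, amplified, fluorescently labelled and resolved by capillary electrophoresis, and activity was fitted in both directions relative to DMSO.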
# [6] = ATG_PBREM_CIS: Attagene CIS-FACTORIAL HepG2 Assay for human Phenobarbital-responsive Enhancer Module (PBREM) (AID 2282955); details: HepG2 PBREM cis-reporter, Attagene multiplexed transcription; actives raise or lower the signal
# Procedure, shortened: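 Endogenous transcription factors in human liver HepG2 cells drive a PBREM cis-element reporter, whose transcript level after 24 h treatment is quantified by RT-PCR with capillary electrophoresis; activity fitted in both directions against DMSO.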
# [7] = target: Paired box protein Pax-6 (Homo sapiens) (UniProt P26367); test: ATG_Pax6_CIS: Attagene CIS-FACTORIAL HepG2 Assay for human Paired Box 6 (PAX6) (AID 2282956); details: HepG2 CIS-FACTORIAL PAX6 reporter transcription, RNA readout; actives raise or lower the signal
# Procedure, shortened: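 Read-out is reporter transcript level, measured by RT-PCR with fluorescent primer extension and capillary electrophoresis after 24 h dosing of transfected HepG2 cells. Activity in either direction fitted relative to DMSO control.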
# [8] = ATG_PPRE_CIS: Attagene CIS-FACTORIAL HepG2 Assay for human Peroxisome Proliferator-activated Response Element (PPRE) (AID 2282958); details: HepG2 PPRE cis-element reporter, Attagene transcription factor profiling; actives raise or lower the signal
# Procedure, shortened: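 HepG2, transient MRTU transfection (cis promoter elements, endogenous TFs). 24 h dosing. RNA → oligo(dT) RT → PCR → 6-FAM primer extension → HpaI digest → CE. Bidirectional fit vs DMSO.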
# [9] = target: Transcription factor Sp1 (Homo sapiens) (UniProt P08047); test: ATG_Sp1_CIS: Attagene CIS-FACTORIAL HepG2 Assay for human Specificity Protein 1 (Sp1) (AID 2282961); details: HepG2 Sp1 cis-reporter transcription, actives raise or lower the signal
# Procedure, shortened: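 Transient MRTU-transfected HepG2, 24 h compound exposure. Total RNA → oligo(dT) RT → PCR of reporter → 6-FAM primer extension → HpaI digest → CE. Endpoint fitted both directions vs DMSO.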
# [10] = ATG_SREBP_CIS: Attagene CIS-FACTORIAL HepG2 Assay for human Sterol Regulatory Element Binding (SREBP) (AID 2282962); details: HepG2 Attagene cis-factorial SREBP reporter, mRNA; actives raise or lower the signal
# Procedure, shortened: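 Endogenous SREBP activity read as cis-element-driven reporter transcript in transiently transfected HepG2, 24 h post-dosing; quantified via RT-PCR plus capillary electrophoresis of fluorescent fragments. Gain or loss of signal fitted relative to DMSO baseline.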
# [11] = target: Signal transducer and activator of transcription 3 (Homo sapiens) (UniProt P40763); test: ATG_STAT3_CIS: Attagene CIS-FACTORIAL HepG2 Assay for human Signal Transducer and Activator of Transcription 3 (STAT3) (AID 2282963); details: HepG2, Attagene cis-factorial STAT3 reporter transcription; actives raise or lower the signal
# Procedure, shortened: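 HepG2, MRTU-transfected, 24 h dosing. RNA → RT → PCR → FAM label → HpaI → CE. Bidirectional fit vs DMSO.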
# [12] = ATG_TA_CIS: Attagene CIS-FACTORIAL HepG2 Assay for human TA Basal Promoter (AID 2282964); details: HepG2 Attagene CIS-factorial TA basal promoter reporter; actives raise or lower the signal
# Procedure, shortened: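 Background-control readout: TA basal promoter reporter mRNA, fitted in both directions relative to DMSO. Measured by RT-PCR and capillary electrophoresis 24 hours after treating HepG2 human liver cells transiently carrying multiplexed cis-regulated reporter constructs.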
# [13] = ATG_TCF_b_cat_CIS: Attagene CIS-FACTORIAL HepG2 Assay for human T-Cell-Factor with beta-catenin (TCF/b-cat) (AID 2282965); details: HepG2 TCF/beta-catenin cis-reporter transcription, actives raise or lower the signal
# Procedure, shortened: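 In this cis-format system, transfected HepG2 cells report endogenous transcription factor activity. Readout after 24 h exposure is reporter transcript abundance from RT-PCR and capillary electrophoresis, analysed for gain or loss of signal versus DMSO.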
# [14] = ATG_TGFb_CIS: Attagene CIS-FACTORIAL HepG2 Assay for human Transforming Growth Factor (TGF) (AID 2282967); details: HepG2 Attagene CIS TGFb reporter, mRNA transcription; actives raise or lower the signal
# Procedure, shortened: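 Endogenous TGFB1-linked transcription factor activity read as reporter mRNA via RT-PCR and capillary electrophoresis, 24 h after dosing transiently transfected HepG2 cells. Gain or loss of signal fitted relative to DMSO.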
# [15] = ATG_VDRE_CIS: Attagene CIS-FACTORIAL HepG2 Assay for human Vitamin D Receptor Element (VDRE) (AID 2282968); details: HepG2 VDRE cis-reporter transcription, actives raise or lower the signal
# Procedure, shortened: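 Steps: transfect HepG2 with multiple reporter transcription units; dose chemicals 24 h; isolate RNA; RT-PCR; label with 6-FAM primer extension; HpaI digest; capillary electrophoresis. Curves fitted both directions against DMSO.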
# [16] = ATG_RORE_CIS: Attagene CIS-FACTORIAL HepG2 Assay for human RAR-related Orphan Receptor Element (RORE) (AID 2282959); details: HepG2 Attagene cis-factorial RORE reporter, mRNA; actives raise or lower the signal
# Procedure, shortened: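 Transient MRTU transfection of human HepG2 liver cells (FuGene 6); 24 h compound exposure; TriZol RNA, oligo(dT) RT, PCR, FAM labeling, HpaI cut, CE fragment analysis. DMSO = negative control/baseline.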
# [17] = ATG_Sox_CIS: Attagene CIS-FACTORIAL HepG2 Assay for human SRY-box transcription factor (SOX) (AID 2282960); details: HepG2 Attagene cis-factorial SOX reporter, mRNA; actives raise or lower the signal
# Procedure, shortened: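 Endogenous factor activity in human liver HepG2 cells carrying transfected cis-regulated reporter units. RNA taken 24 h post-dose, reverse-transcribed, PCR-amplified and sized by capillary electrophoresis. Gain or loss of signal fitted relative to DMSO.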
# [18] = ATG_TAL_CIS: Attagene CIS-FACTORIAL HepG2 Assay for human TAL Basal Promoter (AID 2282966); details: HepG2 Attagene cis-factorial TAL promoter reporter; actives raise or lower the signal;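 further: background control endpoint measuring basal TAL promoter reporter mRNA not a specific factor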
# Procedure, shortened: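 Human hepatoma HepG2 cells, transfected with promoter-regulated reporter units, were treated 24 h. Reporter transcript levels, measured through RT-PCR and capillary electrophoresis, were fitted for gain or loss relative to DMSO.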
# [19] = ATG_PXRE_CIS: Attagene CIS-FACTORIAL HepG2 Assay for human Pregnane X Receptor Element (PXRE) (AID 2282957); details: HepG2 Attagene CIS-FACTORIAL PXRE reporter, mRNA; actives raise or lower the signal
# Procedure, shortened: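 Bidirectional activity, baselined to DMSO, derived from reporter mRNA fluorescence (RT-PCR plus capillary electrophoresis) in HepG2 cells bearing cis-promoter reporter units, 24 h exposure.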
# [20] = target: Heat shock factor protein 1 (Homo sapiens) (UniProt Q00613); test: ATG_HSE_CIS: Attagene CIS-FACTORIAL HepG2 Assay for human Heat Shock Transcription Factor 1 (HSE) (AID 2282953); details: HepG2 HSE cis-reporter, Attagene RNA transcription; actives raise or lower the signal
# Procedure, shortened: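 Endogenous transcription factor activity in transiently transfected HepG2, read as reporter mRNA by RT-PCR with fluorescent capillary electrophoresis after 24 h. Gain or loss of signal fitted versus DMSO baseline.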
# Chain of Hypoxia-inducible factor 1-alpha (Homo sapiens) (Q16665 whole entry, looked up, the tested form may be a part): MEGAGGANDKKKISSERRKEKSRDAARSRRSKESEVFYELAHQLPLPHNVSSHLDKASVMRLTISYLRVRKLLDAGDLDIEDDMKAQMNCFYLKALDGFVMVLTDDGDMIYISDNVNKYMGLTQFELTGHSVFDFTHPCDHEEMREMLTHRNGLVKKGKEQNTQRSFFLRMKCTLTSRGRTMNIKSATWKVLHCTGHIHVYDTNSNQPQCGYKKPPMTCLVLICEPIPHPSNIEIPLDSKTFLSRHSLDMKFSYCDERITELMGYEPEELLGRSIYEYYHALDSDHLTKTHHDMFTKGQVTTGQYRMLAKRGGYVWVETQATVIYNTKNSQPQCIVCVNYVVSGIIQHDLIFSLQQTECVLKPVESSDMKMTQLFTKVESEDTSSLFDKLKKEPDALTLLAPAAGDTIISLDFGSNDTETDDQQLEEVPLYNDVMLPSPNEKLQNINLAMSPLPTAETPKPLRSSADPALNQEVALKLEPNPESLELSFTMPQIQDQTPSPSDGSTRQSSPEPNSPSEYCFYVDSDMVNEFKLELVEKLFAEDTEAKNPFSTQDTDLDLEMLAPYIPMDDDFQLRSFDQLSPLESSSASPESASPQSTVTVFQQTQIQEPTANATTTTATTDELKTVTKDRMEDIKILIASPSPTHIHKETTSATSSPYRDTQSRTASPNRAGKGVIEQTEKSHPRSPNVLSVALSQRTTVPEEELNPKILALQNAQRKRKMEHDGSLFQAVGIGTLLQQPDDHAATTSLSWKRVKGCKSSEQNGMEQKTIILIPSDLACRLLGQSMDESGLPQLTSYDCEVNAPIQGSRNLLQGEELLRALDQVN
# Chain of Signal transducer and activator of transcription 3 (Homo sapiens) (P40763 whole entry, looked up): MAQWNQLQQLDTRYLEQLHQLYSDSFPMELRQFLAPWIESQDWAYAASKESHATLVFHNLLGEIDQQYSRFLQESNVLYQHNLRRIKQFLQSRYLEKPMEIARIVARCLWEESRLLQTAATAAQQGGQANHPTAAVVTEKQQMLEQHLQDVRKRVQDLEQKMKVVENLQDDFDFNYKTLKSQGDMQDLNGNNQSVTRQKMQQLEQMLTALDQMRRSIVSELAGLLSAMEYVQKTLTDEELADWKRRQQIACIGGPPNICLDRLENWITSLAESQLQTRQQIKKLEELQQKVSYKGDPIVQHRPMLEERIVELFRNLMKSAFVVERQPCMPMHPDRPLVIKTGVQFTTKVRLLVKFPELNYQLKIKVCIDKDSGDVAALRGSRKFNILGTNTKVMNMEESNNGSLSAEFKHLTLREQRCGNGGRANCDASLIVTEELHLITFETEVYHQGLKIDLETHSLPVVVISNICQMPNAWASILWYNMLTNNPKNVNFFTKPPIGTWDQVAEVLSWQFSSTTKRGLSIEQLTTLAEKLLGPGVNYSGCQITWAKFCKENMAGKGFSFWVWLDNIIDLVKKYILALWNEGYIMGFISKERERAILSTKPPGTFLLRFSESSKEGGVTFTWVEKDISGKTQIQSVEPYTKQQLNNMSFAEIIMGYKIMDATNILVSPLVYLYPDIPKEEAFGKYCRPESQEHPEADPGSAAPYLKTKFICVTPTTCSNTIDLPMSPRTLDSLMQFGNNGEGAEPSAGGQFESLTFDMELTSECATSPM
# Chain of Hepatocyte nuclear factor 6 (Homo sapiens) (Q9UBC0 whole entry, looked up, the tested form may be a part): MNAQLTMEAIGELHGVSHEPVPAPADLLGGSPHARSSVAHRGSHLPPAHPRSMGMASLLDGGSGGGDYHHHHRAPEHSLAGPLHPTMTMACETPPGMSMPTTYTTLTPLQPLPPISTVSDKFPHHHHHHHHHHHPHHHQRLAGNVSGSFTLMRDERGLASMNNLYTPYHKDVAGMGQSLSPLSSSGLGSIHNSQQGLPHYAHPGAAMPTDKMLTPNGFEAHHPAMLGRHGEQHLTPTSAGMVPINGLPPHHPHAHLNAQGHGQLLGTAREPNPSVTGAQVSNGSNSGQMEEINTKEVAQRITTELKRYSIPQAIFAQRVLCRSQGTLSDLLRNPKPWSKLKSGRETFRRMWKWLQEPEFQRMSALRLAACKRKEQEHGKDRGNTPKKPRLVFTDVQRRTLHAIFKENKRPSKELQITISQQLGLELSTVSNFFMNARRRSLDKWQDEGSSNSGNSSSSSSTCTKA
# Chain of Paired box protein Pax-6 (Homo sapiens) (P26367 whole entry, looked up): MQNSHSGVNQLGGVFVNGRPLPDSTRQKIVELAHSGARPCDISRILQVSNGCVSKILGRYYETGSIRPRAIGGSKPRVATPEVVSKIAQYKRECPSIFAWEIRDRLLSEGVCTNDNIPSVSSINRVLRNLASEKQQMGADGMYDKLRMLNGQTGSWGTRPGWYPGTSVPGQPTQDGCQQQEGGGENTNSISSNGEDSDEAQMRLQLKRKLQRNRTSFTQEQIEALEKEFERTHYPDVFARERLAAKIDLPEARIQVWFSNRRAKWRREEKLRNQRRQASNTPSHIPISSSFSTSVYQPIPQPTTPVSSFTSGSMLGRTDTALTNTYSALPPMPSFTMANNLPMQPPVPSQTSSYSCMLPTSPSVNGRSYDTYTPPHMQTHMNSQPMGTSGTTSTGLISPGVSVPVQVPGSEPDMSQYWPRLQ
# Chain of Transcription factor Sp1 (Homo sapiens) (P08047 whole entry, looked up): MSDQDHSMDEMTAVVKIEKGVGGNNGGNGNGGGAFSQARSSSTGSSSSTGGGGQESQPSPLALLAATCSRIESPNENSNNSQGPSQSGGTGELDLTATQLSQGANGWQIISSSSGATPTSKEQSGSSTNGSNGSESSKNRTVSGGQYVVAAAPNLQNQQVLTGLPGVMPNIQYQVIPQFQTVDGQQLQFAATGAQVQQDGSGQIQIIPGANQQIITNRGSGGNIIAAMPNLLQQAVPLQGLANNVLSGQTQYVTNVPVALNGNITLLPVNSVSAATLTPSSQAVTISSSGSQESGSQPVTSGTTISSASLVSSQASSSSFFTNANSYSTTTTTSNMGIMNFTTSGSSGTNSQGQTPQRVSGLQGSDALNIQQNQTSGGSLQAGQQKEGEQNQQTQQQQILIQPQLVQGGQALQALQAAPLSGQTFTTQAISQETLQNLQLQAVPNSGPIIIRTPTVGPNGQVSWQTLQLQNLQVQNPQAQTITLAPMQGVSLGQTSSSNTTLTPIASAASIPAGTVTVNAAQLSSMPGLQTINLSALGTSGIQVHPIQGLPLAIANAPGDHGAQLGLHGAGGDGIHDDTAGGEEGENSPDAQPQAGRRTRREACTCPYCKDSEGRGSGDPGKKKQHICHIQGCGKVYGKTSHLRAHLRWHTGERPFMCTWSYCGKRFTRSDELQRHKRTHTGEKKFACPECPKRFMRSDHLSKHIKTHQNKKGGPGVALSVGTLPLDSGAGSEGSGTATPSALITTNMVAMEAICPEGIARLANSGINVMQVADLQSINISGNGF
# Chain of Heat shock factor protein 1 (Homo sapiens) (Q00613 whole entry, looked up): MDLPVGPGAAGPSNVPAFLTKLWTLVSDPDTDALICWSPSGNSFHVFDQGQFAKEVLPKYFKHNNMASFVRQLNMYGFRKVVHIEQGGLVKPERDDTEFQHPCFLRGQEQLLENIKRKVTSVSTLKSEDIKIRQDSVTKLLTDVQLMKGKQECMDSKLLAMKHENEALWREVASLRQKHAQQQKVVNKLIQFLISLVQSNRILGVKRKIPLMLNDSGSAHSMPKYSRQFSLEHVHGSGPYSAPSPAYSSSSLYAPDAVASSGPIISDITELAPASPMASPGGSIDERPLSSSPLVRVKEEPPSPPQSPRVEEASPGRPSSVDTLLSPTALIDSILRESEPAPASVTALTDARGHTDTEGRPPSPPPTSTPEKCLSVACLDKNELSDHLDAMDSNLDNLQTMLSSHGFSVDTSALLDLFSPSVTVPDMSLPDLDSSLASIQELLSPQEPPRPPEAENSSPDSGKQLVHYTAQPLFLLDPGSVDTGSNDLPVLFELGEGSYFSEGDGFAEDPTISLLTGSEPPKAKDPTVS
compound,measurement,setting,value
FC(F)(F)C1(F)C(F)(F)C(F)(F)C(F)(F)C1(F)F,outcome,[1],inactive
same,outcome,[2],inactive
same,outcome,[3],inactive
same,outcome,[4],inactive
same,outcome,[5],inactive
same,outcome,[6],inactive
same,outcome,[7],inactive
same,outcome,[8],inactive
same,outcome,[9],inactive
same,outcome,[10],inactive
same,outcome,[11],inactive
same,outcome,[12],inactive
same,outcome,[13],inactive
same,outcome,[14],inactive
same,outcome,[15],inactive
Clc1ccc2c(Cl)ccnc2c1,outcome,[1],inactive
same,outcome,[2],inactive
same,outcome,[3],inactive
same,outcome,[4],inactive
same,outcome,[5],inactive
same,outcome,[6],inactive
same,outcome,[7],inactive
same,AC50,[8],41.2 µM (active)
same,outcome,[16],inactive
same,outcome,[17],inactive
same,outcome,[9],inactive
same,outcome,[11],inactive
same,outcome,[12],inactive
same,outcome,[13],inactive
same,outcome,[18],inactive
same,outcome,[14],inactive
same,outcome,[15],inactive
CCCCCC(C)OC(=O)COc1ccc(Cl)c2cccnc12 (stereo not given),outcome,[1],inactive
same,outcome,[2],inactive
same,outcome,[3],inactive
same,outcome,[4],inactive
same,outcome,[5],inactive
same,outcome,[6],inactive
same,outcome,[7],inactive
same,AC50,[19],7.22 µM (active)
same,outcome,[16],inactive
same,outcome,[9],inactive
same,outcome,[10],inactive
same,outcome,[11],inactive
same,outcome,[12],inactive
same,outcome,[13],inactive
same,outcome,[18],inactive
same,outcome,[14],inactive
same,outcome,[15],inactive
CC(=O)Nc1ccc(O)cc1,outcome,[1],inactive
same,outcome,[2],inactive
same,outcome,[20],inactive
same,outcome,[5],inactive
same,outcome,[6],inactive
same,outcome,[19],inactive
same,outcome,[16],inactive
same,outcome,[17],inactive
same,outcome,[9],inactive
same,outcome,[10],inactive
same,outcome,[11],inactive
same,outcome,[12],inactive
same,outcome,[13],inactive
same,outcome,[18],inactive
same,outcome,[14],inactive
Cc1ccc(C(=O)c2ccccc2)cc1,outcome,[1],inactive
same,outcome,[2],inactive
same,outcome,[3],inactive
same,outcome,[4],inactive
same,outcome,[5],inactive
same,outcome,[6],inactive
same,AC50,[19],30.4 µM (active)
same,outcome,[8],inactive
same,outcome,[17],inactive
same,outcome,[9],inactive
same,outcome,[10],inactive
same,outcome,[11],inactive
same,outcome,[12],inactive
same,outcome,[13],inactive
same,outcome,[14],inactive
same,outcome,[15],inactive

# Source: PubChem BioAssay (EPA / NIEHS)
